According to the supplement of paper PMC5407854, “Inhibitor of ppGalNAc-T3-mediated O-glycosylation blocks cancer cell invasiveness and lowers FGF23 levels” (eLife, 2017):
Over roughly 1,700 compounds, “T3 sensor activation Q score (MG/GFP ratio z-score vs DMSO controls)” has its median near 0.25; the highest 2% begin near 1.9. The entries come from a sample that favours the highest values as a whole.

These compounds were tested on ppGalNAc-T3 sensor (assay: T3 sensor activation Q score (MG/GFP ratio z-score vs DMSO controls) (SD units); higher = more sensor activation (inhibition of ppGalNAc-T3 glycosylation)). Conditions: HEK293 sensor cells; 10 µM; 6 h.
Experimental: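 Cells were treated with compound at 10 uM for 6 h, then MG/GFP ratio was read by flow cytometry (10,000 cells per well, duplicate wells). Q = (R - R_neg)/SD_neg relative to DMSO vehicle controls; the signal rises when the glycosyltransferase is inhibited.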

Row | SMILES | T3 sensor activation Q score
1 | O=C1N(c2nncs2)CCN1[N+](=O)[O-] | 2.65
2 | NC(=S)c1cn([C@@H]2O[C@H](CO)[C@@H](O)[C@H]2O)c2ncnc(N)c12 | 4.95
3 | C[C@H]1CC[C@@]2(C)[C@@H](CC[C@@H]3[C@@H]2CC[C@]2(C)[C@@H](O)CC[C@@H]32)C1 | 3
4 | Cn1cc(C=O)c2nccnc21 | -1.5
5 | O=c1cccc2n1C[C@H]1C[C@@H]2CN2CCCC[C@@H]12 | 0.2
6 | CC(CC(C#N)(c1ccccc1)c1ccccc1)N1CCCCC1 (stereo not given) | 0.05
7 | CC12CCC3C(CC=C4CC(O)CCC43C)C1C/C(=C\N1CCCC1)C2=O (stereo not given) | 1.9
8 | CC1(C)CC(=O)CC(C)(C)N1O | -1.9
9 | CC12CCC3C(CCC4Cc5[nH]c6ccccc6c5CC43C)C1CCC2O (stereo not given) | 0.6
10 | C1CC2NCCC3NCCC(N1)N32 (stereo not given) | -0.95
11 | O=C(NC(=O)c1c(F)cccc1F)Nc1cc(Cl)c(F)c(Cl)c1F | -0.65
12 | CCOC(=O)c1ccc2[nH]c(-c3ccc(S(=O)(=O)F)cc3)cc(=O)c2c1 | 0.95
13 | CN1C2c3ccccc3C3C4c5ccccc5C(C31)C(C2[N+](=O)[O-])N4C (stereo not given) | 1.1
14 | COc1ccc2c(c1)NP(=S)(Oc1ccccc1)N2 (stereo not given) | -0.15
15 | CC(=O)Nc1cc([As](=O)(O)O)ccc1O | 1.4
16 | c1ccc2nc(OCCN3CC3)ccc2c1 | 1
17 | CN1C(=O)CC[C@@]2(C)C1=CC[C@@H]1[C@@H]2CC[C@@]2(C)[C@H]1CC[C@]2(C)O | 0.4
18 | c1ccc2c(c1)Sc1ccccc1N2CC1CN2CCC1CC2 (stereo not given) | -0.15
19 | O=C(OC1CCCCC1)c1ccccc1C(=O)OC1CCCCC1 | 0.2
20 | Nc1nc(N)c2cnnn2n1 | 0.5
21 | Oc1cccc2nc3ccccc3nc12 | -0.35
22 | C=CCNC(=S)Nc1ccc(OC(=O)Nc2ccc(Cl)c(Cl)c2)cc1 | 0.4
23 | CCC1CCC(C)N(N=O)C1 (stereo not given) | 1.05
24 | FCCN(CCF)c1cccc(Cl)c1 | 1.9
25 | CC[C@@]1(O)C(=O)OCc2c1cc1n(c2=O)Cc2cc3ccccc3nc2-1 | -1.75
